Molecules are shown by their SMILES. This is part of a sample that, as a whole, favours compounds with a hit. Of some 79,000 tested, about 15% had one in any assay. Unmarked numbers belong to inactive results. No stated cut-off is given here; in the data, active means growth inhibition above about 70%; inactive means the rest.

The nature of the test: NCI Yeast Anticancer Drug Screen. Data for the mlh1 rad18 strain (AID 175). The following applies: S. cerevisiae mlh1 rad18 strain growth inhibition; at 50.0 µM; hits give high values. In short, it runs like this:
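Read-out is yeast growth inhibition, calculated against vehicle-only controls. The compound was applied to a strain engineered with DNA damage repair alterations.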
As for `CCCCCCCCCCCCCCCC(=O)OCC(=O)O`, the growth inhibition is 1.3%. With `COc1ccc(NC(=O)NCc2ccc(C)cc2)cc1`, the growth inhibition is 26.9%. With `COc1ccc2c(=O)cc[nH]c2c1OC` the figure was 4.85%; with `CCOC(=O)C(CN)c1ccccc1` (stereo not given), 3.6%; with `O=C1c2c(F)c(F)c(F)c(F)c2SC2=Nc3cccc4cccc(c34)N12`, -37.8%. For the compound `N=c1sc(N2CCOCC2)nn1CC(=O)c1ccccc1`, the growth inhibition was 15.1%. Turning to `O=Cc1ccc(-c2ccc(S(=O)(=O)O)cc2)o1`, the growth inhibition was -3.2%.

With `COc1ccc(/C=N/NC(=O)NCCCN(C)C)cc1`, the growth inhibition is -7.65%. Turning to `NC(CCOCCP(=O)(O)CCC1C=CC=CC1)C(=O)O` (stereo not given), the growth inhibition is -19.9%. Regarding `COc1cccc(N2C(Cl)C(=O)C2c2c[nH]c3ccccc23)c1` (stereo not given), the growth inhibition was -47%. Consider `O=C(COc1ccc(Cl)cc1Cl)Nc1ccc2ccccc2c1S(=O)(=O)O`, for which the growth inhibition is 3.6%.

For the compound `c1ccc(C2OCC(OC3CCCCO3)CO2)cc1` (stereo not given), the growth inhibition was -2.15%. The figure for `N#Cc1cnn2ccn(C3OC(CO)C(O)C3O)c12` (stereo not given) is 14.9%. Regarding `COC(=O)c1cc(C)c2c3ccccc3n(C)c2c1C(=O)OC`, the growth inhibition is -13.5%.

Turning to `CN(C)c1ccc(C(=Cc2ccccc2)c2ccc(N(C)C)cc2)cc1`, the growth inhibition is 5.5%. With `CCCCCCCCCCCCCCCCCCOC(=O)C1CCCN1` (stereo not given) the figure was 8.6%. With `N#C/C(=C\NC(=S)NCc1ccccc1)c1nc2ccccc2s1` the figure was 61.5%; with `O=C(CCCO)c1nc2ccccc2s1`, 4.7%; with `COc1ccc2c(=O)c(Cc3c[nH]c4ccccc34)coc2c1`, 19.2%.

For `O=[N+]([O-])c1ccc(-c2ccncc2)cc1`, the growth inhibition was -9.05%. As to `Cc1ccc(C2OC(N)=C(O)C2=O)cc1` (stereo not given), the growth inhibition is 9.5%.

Regarding `C=CC1C(=O)N(C)[C@H](C(C)(C)C)N1C(=O)c1ccccc1` (stereo not given in full), the growth inhibition is 10%. With `CN1c2ccccc2N(C)C2C1N(C)c1ccccc1N2C` (stereo not given) the figure was -36.1%; with `O=C(O)Cc1cc(I)c(Oc2ccc(O)cc2)c(I)c1`, 3.9%.

As to `COC(=O)C1(CC(=O)/C=C/c2ccccc2)NC(=S)NC(=O)C1C#N` (stereo not given), the growth inhibition was 9.9%. `Cc1[nH]nc(N)c1C(N)=O`: the growth inhibition was 5.85%. With `O=C1CSC(c2cccc(C(F)(F)F)c2)N1c1nncs1` (stereo not given) the figure was 15.1%; with `CC(=O)OCCN(C)C`, -10.4%; with `Cc1cc(C)c(C(C)(C)O)c(C)c1`, 1.1%. The figure for `N.N.N.N.N.O=C([O-])c1nn[n-]n1.[Cl-].[Co+3]` is -7.5%; for `O=[N+]([O-])c1ccc(-c2ccc([N+](=O)[O-])cc2)cc1` it is -13.3%; for `O=C1CSC=NN1c1ccccc1` it is 3.9%. On to `CCC(CC)(CO)CO`, for which the growth inhibition is -1.55%.

On to `c1ccc(C(SN=C2CCCCC2)(c2ccccc2)c2ccccc2)cc1`, for which the growth inhibition is -13.1%. The figure for `COC(=O)CC1(C(=O)OC)Nc2ccccc2C(=O)O1` (stereo not given) is 2.9%. For `CCOC(=O)CN/N=C(\N)CSS(=O)(=O)O`, the growth inhibition was 3.05%. With `O=C(Nc1ccccc1)C1CC2C=CC1C2` (stereo not given) the figure was 1.55%. With `COc1ccc(CCNC(=O)CCc2ccccc2CO)cc1OC` the figure was -5.9%; with `Cc1cn(C2CC(N=[N+]=[N-])C(CO)O2)c(=O)[nH]c1=O` (stereo not given), -15.6%; with `COc1ccccc1NC(=O)NCCN1CCCC1`, 5.3%.

Source of the values: PubChem BioAssay (NCI).
